# Laboratory results: ChEMBL document CHEMBL1961873, “Compounds: GSK PKIS; Assays: Nanosyn kinase panel” (2012)
# Assays:
# [1] = target: Serine/threonine-protein kinase MARK2 (Homo sapiens) (UniProt Q7KZI7); conditions: at 1 µM
# [2] = target: PAS domain-containing serine/threonine-protein kinase (Homo sapiens) (UniProt Q96RG2); conditions: at 0.1 µM
# [3] = target: PAS domain-containing serine/threonine-protein kinase (Homo sapiens) (UniProt Q96RG2); conditions: at 1 µM
# [4] = target: Phosphorylase b kinase gamma catalytic chain, skeletal muscle/heart isoform (Homo sapiens) (UniProt Q16816); conditions: at 0.1 µM
# [5] = target: Phosphorylase b kinase gamma catalytic chain, skeletal muscle/heart isoform (Homo sapiens) (UniProt Q16816); conditions: at 1 µM
# [6] = target: T1, Phosphorylase b kinase gamma catalytic chain, liver/testis isoform (Homo sapiens) (UniProt P15735); conditions: at 0.1 µM
# T1 sequence (whole entry): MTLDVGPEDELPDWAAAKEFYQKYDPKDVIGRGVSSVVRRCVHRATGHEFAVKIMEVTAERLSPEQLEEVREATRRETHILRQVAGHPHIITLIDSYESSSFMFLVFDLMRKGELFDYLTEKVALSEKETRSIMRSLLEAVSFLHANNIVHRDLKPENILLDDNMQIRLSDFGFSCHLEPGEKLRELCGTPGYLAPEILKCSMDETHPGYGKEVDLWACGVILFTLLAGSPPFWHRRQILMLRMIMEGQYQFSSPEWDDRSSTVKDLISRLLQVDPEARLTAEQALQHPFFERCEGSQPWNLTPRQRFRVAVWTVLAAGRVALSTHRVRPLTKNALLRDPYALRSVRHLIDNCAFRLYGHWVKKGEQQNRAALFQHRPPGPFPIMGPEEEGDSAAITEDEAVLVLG
# [7] = target: T1, Phosphorylase b kinase gamma catalytic chain, liver/testis isoform (Homo sapiens); conditions: at 1 µM
# [8] = target: Serine/threonine-protein kinase pim-1 (Homo sapiens) (UniProt P11309); conditions: at 0.1 µM
# [9] = target: Serine/threonine-protein kinase pim-1 (Homo sapiens) (UniProt P11309); conditions: at 1 µM
# [10] = target: Serine/threonine-protein kinase pim-2 (Homo sapiens) (UniProt Q9P1W9); conditions: at 0.1 µM;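 note: reported value is the mean percent inhibition of PIM2, measured in the GSK PKIS kinase inhibitor set screen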
# Serine/threonine-protein kinase pim-2 (Homo sapiens), sequence (Q9P1W9 whole entry, looked up): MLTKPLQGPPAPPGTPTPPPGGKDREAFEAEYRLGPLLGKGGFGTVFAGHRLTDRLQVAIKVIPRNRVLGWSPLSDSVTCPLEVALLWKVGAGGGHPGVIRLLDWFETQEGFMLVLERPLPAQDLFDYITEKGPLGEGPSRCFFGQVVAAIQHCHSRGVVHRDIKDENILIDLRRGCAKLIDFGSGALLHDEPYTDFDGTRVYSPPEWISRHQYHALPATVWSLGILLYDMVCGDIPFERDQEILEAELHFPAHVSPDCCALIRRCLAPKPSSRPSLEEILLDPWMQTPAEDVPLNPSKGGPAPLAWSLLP
# Serine/threonine-protein kinase pim-1 (Homo sapiens), sequence (P11309 whole entry, looked up): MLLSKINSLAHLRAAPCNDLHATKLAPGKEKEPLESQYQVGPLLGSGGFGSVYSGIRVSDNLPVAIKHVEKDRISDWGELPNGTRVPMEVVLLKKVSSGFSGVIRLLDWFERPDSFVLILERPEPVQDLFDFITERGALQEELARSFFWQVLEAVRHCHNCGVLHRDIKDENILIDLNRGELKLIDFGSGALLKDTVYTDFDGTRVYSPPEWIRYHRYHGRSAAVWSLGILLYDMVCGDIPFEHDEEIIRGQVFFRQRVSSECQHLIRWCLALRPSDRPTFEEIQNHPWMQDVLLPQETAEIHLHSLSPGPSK
# Phosphorylase b kinase gamma catalytic chain, skeletal muscle/heart isoform (Homo sapiens), sequence (Q16816 whole entry, looked up, canonical isoform): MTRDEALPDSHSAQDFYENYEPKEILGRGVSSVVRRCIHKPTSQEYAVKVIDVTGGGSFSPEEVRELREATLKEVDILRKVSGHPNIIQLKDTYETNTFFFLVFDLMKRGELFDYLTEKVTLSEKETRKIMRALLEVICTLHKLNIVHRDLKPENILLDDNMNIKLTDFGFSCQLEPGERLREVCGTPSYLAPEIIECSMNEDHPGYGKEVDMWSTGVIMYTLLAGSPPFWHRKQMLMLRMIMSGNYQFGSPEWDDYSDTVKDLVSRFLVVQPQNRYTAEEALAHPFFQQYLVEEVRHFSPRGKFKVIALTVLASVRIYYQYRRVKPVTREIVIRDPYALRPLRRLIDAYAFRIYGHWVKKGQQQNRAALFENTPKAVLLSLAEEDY
# PAS domain-containing serine/threonine-protein kinase (Homo sapiens), sequence (Q96RG2 whole entry, the tested form may be a part, canonical isoform): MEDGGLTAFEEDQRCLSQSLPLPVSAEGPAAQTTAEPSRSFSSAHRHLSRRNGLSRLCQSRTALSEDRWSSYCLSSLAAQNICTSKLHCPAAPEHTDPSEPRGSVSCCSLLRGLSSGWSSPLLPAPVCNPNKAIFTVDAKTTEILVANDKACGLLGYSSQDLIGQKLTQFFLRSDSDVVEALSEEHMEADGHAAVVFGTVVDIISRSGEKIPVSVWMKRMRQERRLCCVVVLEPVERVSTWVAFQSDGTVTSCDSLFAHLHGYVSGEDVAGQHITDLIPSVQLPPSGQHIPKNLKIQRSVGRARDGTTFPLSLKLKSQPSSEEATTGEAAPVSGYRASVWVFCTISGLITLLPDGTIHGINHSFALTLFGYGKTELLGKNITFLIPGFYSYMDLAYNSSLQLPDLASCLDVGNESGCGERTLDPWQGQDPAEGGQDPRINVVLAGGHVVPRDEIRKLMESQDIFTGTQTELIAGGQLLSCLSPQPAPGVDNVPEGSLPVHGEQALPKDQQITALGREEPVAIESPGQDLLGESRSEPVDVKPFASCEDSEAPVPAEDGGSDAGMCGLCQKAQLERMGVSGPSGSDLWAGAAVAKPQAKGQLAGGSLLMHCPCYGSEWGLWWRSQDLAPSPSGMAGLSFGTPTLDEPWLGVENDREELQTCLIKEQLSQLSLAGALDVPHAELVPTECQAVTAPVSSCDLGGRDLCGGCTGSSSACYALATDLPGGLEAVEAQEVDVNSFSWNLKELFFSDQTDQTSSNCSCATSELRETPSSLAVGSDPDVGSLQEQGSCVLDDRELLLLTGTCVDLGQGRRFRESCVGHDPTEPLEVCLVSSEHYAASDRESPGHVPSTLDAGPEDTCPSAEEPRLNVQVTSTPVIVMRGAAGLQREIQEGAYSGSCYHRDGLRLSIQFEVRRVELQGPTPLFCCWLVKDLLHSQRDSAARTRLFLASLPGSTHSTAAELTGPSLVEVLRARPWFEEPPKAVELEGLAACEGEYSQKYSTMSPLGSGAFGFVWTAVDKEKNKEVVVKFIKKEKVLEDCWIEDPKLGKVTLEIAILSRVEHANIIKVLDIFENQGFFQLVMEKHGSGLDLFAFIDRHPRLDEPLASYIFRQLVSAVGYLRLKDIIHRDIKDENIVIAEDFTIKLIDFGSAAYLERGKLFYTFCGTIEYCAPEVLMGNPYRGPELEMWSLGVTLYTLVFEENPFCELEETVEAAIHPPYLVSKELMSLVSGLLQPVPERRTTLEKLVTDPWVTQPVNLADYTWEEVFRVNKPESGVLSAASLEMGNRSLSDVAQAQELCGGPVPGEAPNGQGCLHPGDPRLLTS
# Serine/threonine-protein kinase MARK2 (Homo sapiens), sequence (Q7KZI7 whole entry, the tested form may be a part): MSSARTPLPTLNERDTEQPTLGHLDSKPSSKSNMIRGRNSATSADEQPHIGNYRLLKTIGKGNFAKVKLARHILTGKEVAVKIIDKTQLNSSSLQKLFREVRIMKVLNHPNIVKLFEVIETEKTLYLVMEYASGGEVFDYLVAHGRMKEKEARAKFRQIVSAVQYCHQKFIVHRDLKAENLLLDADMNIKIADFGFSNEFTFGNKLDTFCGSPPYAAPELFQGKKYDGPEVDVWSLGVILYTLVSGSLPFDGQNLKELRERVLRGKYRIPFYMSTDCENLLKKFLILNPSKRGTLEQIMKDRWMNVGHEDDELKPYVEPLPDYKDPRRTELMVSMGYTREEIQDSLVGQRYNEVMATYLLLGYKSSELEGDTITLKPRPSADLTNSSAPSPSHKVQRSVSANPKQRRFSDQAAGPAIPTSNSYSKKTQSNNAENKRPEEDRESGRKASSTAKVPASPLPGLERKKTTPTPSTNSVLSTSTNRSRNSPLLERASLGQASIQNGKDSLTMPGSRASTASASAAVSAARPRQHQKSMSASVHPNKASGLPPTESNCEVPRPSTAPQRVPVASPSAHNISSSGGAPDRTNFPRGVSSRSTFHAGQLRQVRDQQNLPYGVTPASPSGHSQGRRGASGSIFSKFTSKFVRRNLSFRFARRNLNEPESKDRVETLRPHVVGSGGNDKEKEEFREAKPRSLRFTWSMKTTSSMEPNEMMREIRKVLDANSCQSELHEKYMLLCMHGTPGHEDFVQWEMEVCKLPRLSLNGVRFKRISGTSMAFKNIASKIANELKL
smiles,measurement,setting,value
NC(=O)c1ccc(Oc2nccc(-c3c(-c4ccc(F)cc4)ncn3C3CCNCC3)n2)cc1,inhibition,[1],4.02%
same,inhibition,[2],-1.25%
same,inhibition,[3],-0.29%
same,inhibition,[4],3.06%
same,inhibition,[5],5.58%
same,inhibition,[6],5.89%
same,inhibition,[7],5.72%
same,inhibition,[8],0.9%
same,inhibition,[9],1.7%
same,inhibition,[10],-0.5%
COc1ccc2ncn(-c3cc(O[C@H](C)c4ccccc4Cl)c(C(N)=O)s3)c2c1,inhibition,[1],0.49%
same,inhibition,[2],-0.21%
same,inhibition,[3],0.54%
same,inhibition,[4],5.98%
same,inhibition,[5],7.62%
same,inhibition,[6],6%
same,inhibition,[7],5%
same,inhibition,[8],-0.74%
same,inhibition,[9],3.29%
same,inhibition,[10],-3.96%
CCC(=O)Nc1ccc(C)c(-c2ccc(C(=O)NCC3CC3)cc2)c1,inhibition,[1],1.92%
same,inhibition,[2],-0.16%
same,inhibition,[3],-0.9%
same,inhibition,[4],1.26%
same,inhibition,[5],4.36%
same,inhibition,[6],2.68%
same,inhibition,[7],2.43%
same,inhibition,[8],1.37%
same,inhibition,[9],1.55%
same,inhibition,[10],-2.01%
C/C(Nc1ccc(S(N)(=O)=O)cc1)=C1/C(=O)Nc2ccccc21,inhibition,[1],18.6%
same,inhibition,[2],-1.08%
same,inhibition,[3],-1.37%
same,inhibition,[4],5.53%
same,inhibition,[5],29.9%
same,inhibition,[6],-0.73%
same,inhibition,[7],19.6%
same,inhibition,[8],0.43%
same,inhibition,[9],2.86%
same,inhibition,[10],0.75%
CN1CCN(CCCNc2nc3ccc(Oc4ccc(NC(=O)Nc5cc(C(F)(F)F)ccc5F)cc4)cc3[nH]2)CC1,inhibition,[1],2.75%
same,inhibition,[2],1.07%
same,inhibition,[3],-1.18%
same,inhibition,[4],-0.01%
same,inhibition,[5],0.68%
same,inhibition,[6],2.23%
same,inhibition,[7],-0.8%
same,inhibition,[8],0.7%
same,inhibition,[9],0.87%
same,inhibition,[10],-1.87%
COC(=O)Nc1nc2ccc(Sc3ccc(NC(=O)Nc4cc(C(F)(F)F)ccc4F)cc3)cc2[nH]1,inhibition,[1],-0.67%
same,inhibition,[2],1.15%
same,inhibition,[3],2%
same,inhibition,[4],8.5%
same,inhibition,[5],-0.17%
same,inhibition,[6],1.59%
same,inhibition,[7],0.05%
same,inhibition,[8],33.7%
same,inhibition,[9],-0.09%
same,inhibition,[10],-0.3%
COc1cc2ncn(-c3cc(OCc4ccccc4C(F)(F)F)c(C(C)=O)s3)c2cc1OC,inhibition,[1],1.04%
same,inhibition,[2],0.79%
same,inhibition,[3],1%
same,inhibition,[4],2.96%
same,inhibition,[5],2.39%
same,inhibition,[6],4.43%
same,inhibition,[7],4.18%
same,inhibition,[8],-0.09%
same,inhibition,[9],0.89%
same,inhibition,[10],0.28%
Nc1nccc(-c2c(-c3ccc(F)cc3)ncn2C2CCC(O)CC2)n1 (stereo not given),inhibition,[1],2.02%
same,inhibition,[2],-0.7%
same,inhibition,[3],-1.02%
same,inhibition,[4],-1.17%
same,inhibition,[5],0.55%
same,inhibition,[6],-4.04%
same,inhibition,[7],-5.93%
same,inhibition,[8],-0.95%
same,inhibition,[9],-1.37%
same,inhibition,[10],1.27%
CCc1ccc(Oc2nccc(-c3c(-c4ccc(F)cc4)ncn3C3CCNCC3)n2)cc1,inhibition,[1],4.62%
same,inhibition,[2],-0.7%
same,inhibition,[3],0.69%
same,inhibition,[4],1.39%
same,inhibition,[5],2.98%
same,inhibition,[6],5.05%
same,inhibition,[7],5.44%
same,inhibition,[8],2.14%
same,inhibition,[9],1.74%
same,inhibition,[10],0.08%
C[C@@H](Oc1cc(-n2cnc3ccc(OC4CCN(C)CC4)cc32)sc1C(N)=O)c1ccccc1Cl,inhibition,[1],9.93%
same,inhibition,[2],-0.56%
same,inhibition,[3],0.38%
same,inhibition,[4],2.08%
same,inhibition,[5],5.16%
same,inhibition,[6],5.55%
same,inhibition,[7],4.86%
same,inhibition,[8],16.1%
same,inhibition,[9],65.3%
same,inhibition,[10],-4.35%
O=C1NC(=O)C(c2cccc(Cl)c2)=C1Nc1ccc(Cl)c(C(=O)O)c1,inhibition,[1],0.4%
same,inhibition,[2],0.25%
same,inhibition,[3],1.42%
same,inhibition,[4],3.55%
same,inhibition,[5],5.32%
same,inhibition,[6],4.58%
same,inhibition,[7],5.29%
same,inhibition,[8],-0.66%
same,inhibition,[9],-0.28%
same,inhibition,[10],-0.18%
NC(=O)Cc1ccccc1Oc1nccc(-c2c(-c3ccc(F)cc3)ncn2C2CCNCC2)n1,inhibition,[1],2.22%
same,inhibition,[2],0.15%
same,inhibition,[3],-0.7%
same,inhibition,[4],4.43%
same,inhibition,[5],6.28%
same,inhibition,[6],2.61%
same,inhibition,[7],0.83%
same,inhibition,[8],0.4%
same,inhibition,[9],0.97%
same,inhibition,[10],0.18%
CCS(=O)(=O)c1ccc(OC)c(Nc2ncc(-c3ccccc3Cl)o2)c1,inhibition,[1],-0.17%
same,inhibition,[2],1.42%
same,inhibition,[3],0.93%
same,inhibition,[4],1.33%
same,inhibition,[5],1.36%
same,inhibition,[6],1.67%
same,inhibition,[7],0.7%
same,inhibition,[8],-0.02%
same,inhibition,[9],1.67%
same,inhibition,[10],-0.56%
NS(=O)(=O)c1ccc(N/N=C2\C(=O)Nc3ccc(-c4cnco4)cc32)cc1,inhibition,[1],16.6%
same,inhibition,[2],0.16%
same,inhibition,[3],4.38%
same,inhibition,[4],5.17%
same,inhibition,[5],27.9%
same,inhibition,[6],1.94%
same,inhibition,[7],4.44%
same,inhibition,[8],4.65%
same,inhibition,[9],38.9%
same,inhibition,[10],-0.37%
Cc1ccc(C(=O)NC(C)C)cc1-c1ccc(C(=O)NCC2CC2)cc1,inhibition,[1],2.12%
same,inhibition,[2],0.53%
same,inhibition,[3],0.4%
same,inhibition,[4],-0.31%
same,inhibition,[5],1.18%
same,inhibition,[6],-5.49%
same,inhibition,[7],-6.57%
same,inhibition,[8],0.13%
same,inhibition,[9],0.56%
same,inhibition,[10],0.1%
Cc1nnc(-c2ccc(C)c(-c3ccc(C(=O)NCc4ccc(Cl)cc4)cc3)c2)o1,inhibition,[1],2.93%
same,inhibition,[2],-0.31%
same,inhibition,[3],0.36%
same,inhibition,[4],4.66%
same,inhibition,[5],5.75%
same,inhibition,[6],5.44%
same,inhibition,[7],5.11%
same,inhibition,[8],0.2%
same,inhibition,[9],1.19%
same,inhibition,[10],-3.59%
COc1ccc2cc(-c3c(-c4ccncc4)nc(-c4ccc([S+](C)[O-])cc4C)n3C)ccc2c1 (stereo not given),inhibition,[1],-1.74%
same,inhibition,[2],-0.31%
same,inhibition,[3],-0.06%
same,inhibition,[4],-0.07%
same,inhibition,[5],0.13%
same,inhibition,[6],-1.33%
same,inhibition,[7],-1.4%
same,inhibition,[8],0.66%
same,inhibition,[9],0.72%
same,inhibition,[10],-0.27%
COc1cccc(-n2cnc3c(N/N=C/c4ccncc4)ncnc32)c1,inhibition,[1],4.05%
same,inhibition,[2],1.87%
same,inhibition,[3],4.15%
same,inhibition,[4],-0.02%
same,inhibition,[5],2.55%
same,inhibition,[6],1.83%
same,inhibition,[7],6.48%
same,inhibition,[8],-0.24%
same,inhibition,[9],-0.03%
same,inhibition,[10],-3.51%
N#Cc1ccc(Oc2nccc(-c3c(-c4ccc(F)cc4)ncn3C3CCNCC3)n2)cc1,inhibition,[1],-1.45%
same,inhibition,[2],-0.29%
same,inhibition,[3],-0.33%
same,inhibition,[4],5.34%
same,inhibition,[5],6.84%
same,inhibition,[6],4.1%
same,inhibition,[7],4.74%
same,inhibition,[8],1.27%
same,inhibition,[9],2.26%
same,inhibition,[10],-0.01%
O=C(Nc1ccc(Oc2ccc3[nH]c(NC(=O)c4ccccc4)nc3c2)cc1)Nc1cc(C(F)(F)F)ccc1F,inhibition,[1],1.49%
same,inhibition,[2],0.68%
same,inhibition,[3],0.73%
same,inhibition,[4],1.45%
same,inhibition,[5],7.47%
same,inhibition,[6],3.99%
same,inhibition,[7],4.6%
same,inhibition,[8],0.97%
same,inhibition,[9],0.07%
same,inhibition,[10],-0.34%
O=C(Nc1n[nH]c2nc(-c3ccco3)ccc12)C1CC1,inhibition,[1],0.11%
same,inhibition,[2],0.36%
same,inhibition,[3],-0.43%
same,inhibition,[4],1.05%
same,inhibition,[5],3.2%
same,inhibition,[6],0.75%
same,inhibition,[7],-0.31%
same,inhibition,[8],1.36%
same,inhibition,[9],0.54%
same,inhibition,[10],0.1%
CN(c1ccc(NC(=O)Nc2c(Cl)cccc2Cl)cc1)c1ccnc(Nc2cccc(CS(C)(=O)=O)c2)n1,inhibition,[1],2.99%
same,inhibition,[2],0.68%
same,inhibition,[3],2.77%
same,inhibition,[4],2.51%
same,inhibition,[5],8.06%
same,inhibition,[6],2.8%
same,inhibition,[7],6.5%
same,inhibition,[8],-0.26%
same,inhibition,[9],0.34%
same,inhibition,[10],0.03%
COc1cc(Nc2ncc3c(C)nc(-c4cccc(Oc5ccccc5)c4)n3n2)cc(OC)c1OC,inhibition,[1],5.64%
same,inhibition,[2],0.54%
same,inhibition,[3],-0.72%
same,inhibition,[4],-0.01%
same,inhibition,[5],5.67%
same,inhibition,[6],2.66%
same,inhibition,[7],-0.4%
same,inhibition,[8],0.91%
same,inhibition,[9],1.16%
same,inhibition,[10],0.23%
C[C@@H](Oc1cc(-n2cnc3ccc(OCC4CCN(C)CC4)cc32)sc1C(N)=O)c1ccccc1Cl,inhibition,[1],19.7%
same,inhibition,[2],-0.74%
same,inhibition,[3],3.45%
same,inhibition,[4],2.43%
same,inhibition,[5],10.2%
same,inhibition,[6],8.59%
same,inhibition,[7],9.94%
same,inhibition,[8],18.5%
same,inhibition,[9],70%
same,inhibition,[10],0.64%
CCS(=O)(=O)c1ccc(OC)c(Nc2ncc(-c3cccc(-c4ccccc4F)c3)o2)c1,inhibition,[1],0.68%
same,inhibition,[2],-0.22%
same,inhibition,[3],-0.96%
same,inhibition,[4],1.99%
same,inhibition,[5],9.38%
same,inhibition,[6],0.01%
same,inhibition,[7],-0.67%
same,inhibition,[8],-0.29%
same,inhibition,[9],5.63%
same,inhibition,[10],0.1%
CS(=O)(=O)CCNCc1cc(-c2cc3c(Nc4ccc(OCc5cccc(F)c5)c(Cl)c4)ncnc3s2)cs1,inhibition,[1],0.65%
same,inhibition,[2],-1.66%
same,inhibition,[3],-1.38%
same,inhibition,[4],1.42%
same,inhibition,[5],3.57%
same,inhibition,[6],3.77%
same,inhibition,[7],4.76%
same,inhibition,[8],1.41%
same,inhibition,[9],2.26%
same,inhibition,[10],-0.84%
O=C1Nc2ccccc2/C1=C/Nc1ccc(-n2cncn2)cc1,inhibition,[1],10.2%
same,inhibition,[2],0.03%
same,inhibition,[3],1.73%
same,inhibition,[4],9.39%
same,inhibition,[5],33.6%
same,inhibition,[6],5.95%
same,inhibition,[7],18.7%
same,inhibition,[8],0.85%
same,inhibition,[9],0.68%
same,inhibition,[10],0.56%
NC(=O)c1cc(-c2ccncc2)cc(-c2ccccc2)c1N,inhibition,[1],4.3%
same,inhibition,[2],0.12%
same,inhibition,[3],-1.32%
same,inhibition,[4],5.69%
same,inhibition,[5],4.23%
same,inhibition,[6],5.49%
same,inhibition,[7],5.48%
same,inhibition,[8],1.39%
same,inhibition,[9],1.24%
same,inhibition,[10],-0.25%
